GRP78 ERSR act: ER stress response induction in glioma | U87-MG GRP78 promoter luciferase reporter, 16 h | Potency, µM, for the others: at the top dose activation, most hits filed as activators | 420,000 tested, 0.02% active | AID 602332; also: series mostly up to about 76 µM; % of control where 0% means no effect; nearly all actives have a fitted effect of over 35% in size
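Stably transfected U87-MG glioma cells carrying a GRP78-based luciferase sensor; 16 h compound incubation. Luminescence end-point read 10 min after Bright-Glo addition at room temperature.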
Apoferritin bind: candidate novel general anesthetic via apoferritin binding; Potency, µM (titrated, usually from 77.5 µM), for inactives: at the highest dose activity change, negative = displacement, usual class: inhibitors; apoferritin/1-aminoanthracene competitive binding, fluorescence; P02791; 350,000 tested, 0.074% active; also: % is scaled to controls: 0 for no effect and ±100 for the full control effect; nearly all actives have a fitted effect of over 20% in size
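Apoferritin-based anesthetic binding model; compound displacement of fluorescent 1-AMA measured as endpoint fluorescence after 10 minutes at room temperature, scaled to free-ligand and complex controls.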
ALOX12 inh: ALOX12 (human) lipoxygenase inhibition | P18054 | purified 12hLO, xylenol orange hydroperoxide absorbance | Potency, µM (series often up to 108 µM), for inactives: top-dose activity change, negative = inhibition, usual class: inhibitors | 580,000 tested, 1.1% active | AID 1671190; also: % is scaled to controls: 0 for no effect and ±100 for the full control effect
Target sequence (P18054 whole entry, looked up): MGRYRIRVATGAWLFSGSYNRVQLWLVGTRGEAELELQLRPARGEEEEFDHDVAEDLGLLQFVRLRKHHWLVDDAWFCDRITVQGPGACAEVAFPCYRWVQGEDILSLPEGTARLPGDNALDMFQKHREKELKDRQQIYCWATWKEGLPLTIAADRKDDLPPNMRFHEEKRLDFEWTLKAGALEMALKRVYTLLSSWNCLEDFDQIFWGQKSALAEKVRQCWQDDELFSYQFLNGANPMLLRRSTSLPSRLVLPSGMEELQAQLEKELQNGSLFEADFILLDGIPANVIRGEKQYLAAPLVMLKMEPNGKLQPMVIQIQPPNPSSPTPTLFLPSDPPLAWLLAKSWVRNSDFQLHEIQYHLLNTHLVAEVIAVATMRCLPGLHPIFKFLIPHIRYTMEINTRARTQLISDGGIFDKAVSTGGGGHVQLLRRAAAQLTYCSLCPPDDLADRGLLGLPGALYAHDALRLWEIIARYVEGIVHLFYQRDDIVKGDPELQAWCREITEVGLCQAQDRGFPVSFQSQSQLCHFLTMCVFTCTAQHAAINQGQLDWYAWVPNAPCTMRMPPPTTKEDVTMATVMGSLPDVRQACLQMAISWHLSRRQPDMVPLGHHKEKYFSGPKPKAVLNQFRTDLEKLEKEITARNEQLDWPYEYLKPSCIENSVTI
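Hydroperoxide product was detected by ferrous iron/xylenol orange as the 573 to 405 nm absorbance ratio. Arachidonic acid at 40 uM (final) was turned over for 30 min at room temperature by 150 nM human 12hLO, pH 7.0 Hepes buffer, after 15 min compound preincubation.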
BCR signal inh: inhibitors of chronic active B-cell receptor signaling; Potency, µM (doses to about 46.1 µM), without a hit: at the top dose activity change, negative = inhibition, actives largely listed as inhibitors; ABC-DLBCL IkBa-CBG/CBR reporter, luminescence ratio, 4 h; 340,000 tested, 0.05% active; active = well fitted inhibition curve with a large enough effect in the signal ratio, with a control signal flat, not every such curve was filed as active; inconclusive = small, poorly fitted or top-dose-only effect, or effect the other way, or a change in a side signal; the % refers to the signal ratio;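 also: plate controls were basal doxycycline-induced cells for no effect and cells given 10 µM MG132 for full effect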
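Doxycycline induced both beetle luciferases in TMD8 lymphoma cells; IKK-driven degradation limits the IkappaBalpha-fused green signal, while red luminescence normalises for cell number and nonspecific effects. Compounds tested up to 46 uM, 4 hrs.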
* = called active by the depositor; ? = inconclusive; · = no result given; ! = repeats disagree; [ ] = dose if it differs, or a comment. Hits are enriched below; roughly 1.1% of the tested compounds scored in any of these assays. Unless noted, calls follow the shape of the dose curve; as a rule, active = well fitted curve in the direction sought with a large enough effect; inconclusive = small, poorly fitted or top-dose-only effect, or another doubt; inactive = no such curve, though single readings can be large; an effect the other way counts as inactive or inconclusive. Potency is read from the fitted curve at half-maximal effect.

SMILES	GRP78 ERSR act	Apoferritin bind	ALOX12 inh	BCR signal inh
O=C1/C(=C\c2ccc(-c3ccccc3[N+](=O)[O-])o2)C(c2ccccc2)=NN1c1ccccc1	-5%	-21%	-6%	4%
CCCCc1c(-c2ccccc2OC)ncn1Cc1ccc(Cl)cc1Cl	·	·	32µM*	·
CCc1ccc2c(CN3CCc4cc(S(N)(=O)=O)ccc43)cc(=O)oc2c1	·	·	14µM*	·
CCc1cc(C(c2ccc(F)cc2)N2CCN(CC)CC2)c(NC(=O)c2ccco2)s1 (configuration not stated)	·	·	10µM*	·
COc1ccc2c(CN(C)Cc3ccccc3)cc(=O)oc2c1	0%	·	-2%	·
O=[N+]([O-])c1ccc(NC(=S)Nc2ccc3c(c2)CCC3)cc1	·	·	40µM*	·
O=Cc1cc(Cl)c(O)c(Cl)c1	·	·	49%	·
CN(c1ccccc1)S(=O)(=O)c1ccc(NC(=S)NC(=O)c2ccccc2)cc1	1%	-11%	14µM*	?
CCOc1cc(/C=C/C(=O)c2ccc(Cl)c(Cl)c2)ccc1O	·	·	6.3µM*	·
COc1ccc2oc(=O)c(-c3ccc(OCC(=O)N4CCN(C(C)=O)CC4)cc3)cc2c1	·	·	29%	·
Cc1cccc(NC2=C(NC(=O)c3ccccc3)C(=O)c3ccccc3C2=O)c1	-3%	-24%	14µM*	?
O=c1oc2ccccc2c(NC2CCCCC2)c1NS(=O)(=O)c1ccc(F)cc1	-5%	-16%	-4%	?
COc1cc(C2NCC(c3ccc(Cl)cc3Cl)c3c2[nH]c2ccccc32)cc(OC)c1OC (configuration not stated)	-3%	-9%	28µM*	?
C=CCN1C(=O)/C(=C/c2ccsc2)SC1=S	-2%	-13%	11%	3%
Oc1c(/C=N/Nc2cccc3cccnc23)ccc2ccccc12	7%	0%	-12%	-1%
COC(=O)c1ccc2nc(-c3ccc(C)cc3)c(Cc3ccsc3)n2c1	-3%	·	40µM*	·
Cc1ccccc1-c1nc2cc(NC(=O)/C=C/c3ccco3)ccc2o1	·	·	25µM*	·
Cn1c(SCc2ccc(F)cc2)nnc1-c1cc2ccccc2o1	·	·	0%	·
O=C(Nc1ccc2c(c1)OCO2)c1ccccc1SCC(=O)N1CCCC1	-3%	-14%	?	-22%
CC(C)(C)c1ccc(Oc2cccc(C3CC(=O)C(C4NCCc5ccccc54)C(=O)C3n3cncn3)c2)cc1 (configuration not stated)	1%	?	24%	0%
NS(=O)(=O)c1ccc(NC(=O)CN2C(=O)COc3ccc(Cl)cc32)cc1	-3%	-10%	45µM*	·
CC(Cc1cccs1)NC(=O)Nc1ccc(F)cc1 (configuration not stated)	0%	-15%	-8%	?
COc1ccc(Cc2c(-c3cccc(Cl)c3)nc3ccc(C)cn23)c(C)c1	-2%	·	10µM*	·
CCNC(=S)Nc1ccc2c(c1)c(=O)n(C)n2Cc1cccc(C(F)(F)F)c1	-1%	·	?	·
CC1C[N+](=C2C=C(N3CCOCC3)CC(C)(C)C2)CC(C)O1 (configuration not stated)	-2%	8%	28µM*	6%
SMILES	GRP78 ERSR act	Apoferritin bind	ALOX12 inh	BCR signal inh
CCC(CC)C(=O)Nc1nn2c(CC(C)C)nnc2s1	·	·	16µM*	·
Cc1nc(-c2ccc(F)cc2)n(CC(=O)Nc2cc(C(F)(F)F)ccc2Cl)c(=O)c1CCO	·	·	-2%	·
CSc1ccc(CN2CCC(Cc3ccccc3)CC2)cc1	-2%	-2%	1.6µM*	3%
S=C(NCCc1ccccc1)NC1CCCc2ccccc21 (configuration not stated)	·	·	14µM*	·
O=C(CCN1CCC(c2ccccc2)C1)c1ccccc1 (configuration not stated)	-3%	-5%	?	?
Clc1ccccc1-c1ccc2ncnc(NCc3cccs3)c2c1	-5%	·	-21%	?
S=c1[nH]nc(CCc2ccccc2)n1-c1ccc(Cl)cc1	0%	-12%	32µM*	5%
O=C(Nc1ccccc1)c1cccnc1NCCc1ccccc1	3%	4%	-5%	-5%
N#Cc1ccc(CCC(=O)OCc2ccc(C#N)cc2)cc1	·	·	-4%	·
Cc1cccc(NC(=S)NCC(C)CSc2ccc(Cl)cc2)c1 (configuration not stated)	-6%	14%	32µM*	?
